Structures are written as SMILES. Screen size: about 360,000 compounds; about 7,500 (2.1%) were called active. Roughly 20% stayed inconclusive and do not appear here. Calls follow the shape of the dose curve; as a rule, active = well fitted inhibition curve with a large enough effect; inconclusive = small, poorly fitted or top-dose-only effect, or effect the other way; inactive = flat fitted curve, though single readings scatter. Many of the other results were omitted from the sample, so actives are more common in it than they were.
% is scaled to controls: 0 for no effect and ±100 for the full control effect; potency is read from the fitted curve at half-maximal effect.

The nature of the test: Nrf2 qHTS screen for inhibitors. Also: nearly all actives have a fitted effect of over 60% in size. The following applies: A549 ARE-Fluc reporter, luciferase luminescence, 18-24 h; series mostly up to 46 µM; activity change, negative = inhibition: at the top concentration. A digest of the protocol:
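Reporter: ARE-Fluc in A549. Exposure: 18-24 h, 37 °C, 5% CO2, 5% FBS OPTI-MEM. Readouts: fluorescent cytotoxicity (CellTiter-Fluor), then luminescent Nrf2 signal after BugLite.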
In general terms: qHTS replaces the single test concentration by a dilution series.
`CCNC(=O)N1c2ccccc2Sc2ccccc21`: the “activity change, negative = inhibition” value was 2.6% (inactive).
On to `COc1ccc(N2CCN(C(=O)C3CCCN(C(=O)c4cc5sccc5n4C)C3)CC2)cc1` (configuration not stated), for which the “activity change, negative = inhibition” value is -16.8% (inactive).
As for `C=CCn1c(C)cc(C2=NNC(=NCC)SC2)c1C`, the Potency is 16.4 µM (active).
Regarding `CCOC(=O)C1=C(CN2CCCCCC2)NC(=O)NC1c1cccc([N+](=O)[O-])c1` (configuration not stated), the “activity change, negative = inhibition” value was 21.8% (inactive).
Regarding `CCCOC(=O)c1[nH]c2c(c1C)C(=O)CC(c1cc(OC)c(OC)c(OC)c1)C2` (configuration not stated), the Potency was 16.4 µM (active).
In the case of `CC(=O)c1cccc(OCc2cc(C(=O)NC(C)Cc3cccnc3)no2)c1` (configuration not stated), the “activity change, negative = inhibition” value was 7.73% (inactive).
On to `CCn1cc(C(=O)OCC(=O)Nc2cc(C)cc(C)c2)c(=O)c2ccc(C)nc21`, for which the “activity change, negative = inhibition” value is 9.75% (inactive).
For the compound `COc1cc2c(C(=O)O)c(C)n(C)c2c2ccccc12`, the “activity change, negative = inhibition” value is -23.7% (inactive).
Still for that read-out and setting: the result for `Cc1ccc(CNC(=O)Cn2cnc3c(NCc4ccccc4)ncnc32)o1` reads -7.86% (inactive).
On to `Cc1nc(SCCOc2ccc(Cl)cc2)[nH]c(=O)c1Cc1ccccc1`, for which the “activity change, negative = inhibition” value is -1.25% (inactive).
Still for that read-out and setting: the result for `CCN(CC)C(=O)[C@H]1CC(CC(=O)NCc2ccco2)C(=O)N2CCc3c([nH]c4ccccc34)[C@]12C` (some centres not stated) reads -4.63% (inactive); that for `Cc1ccccc1C(=O)NCCN=C1NS(=O)(=O)c2ccccc21`, -8.96% (inactive).
On to `CCOc1ccc(Nc2nc3c(S(=O)(=O)c4cccc(Cl)c4)nnn3c3ccsc23)cc1`, for which the Potency is 14.6 µM (active).
As for `CCOC(=O)C1CCCN(C(=O)c2sc3nc(C)nc(N4CCOCC4)c3c2C)C1` (configuration not stated), the “activity change, negative = inhibition” value is -3.67% (inactive).
Still for that read-out and setting: in the case of `Cc1c(C(=O)Nc2cccc(S(=O)(=O)N3CCOCC3)c2)oc2ccccc12` it was 1.34% (inactive).
For the compound `O=C(CN1CCN(c2ccc(Cl)cc2)CC1)c1ccccc1`, the “activity change, negative = inhibition” value was -0.714% (inactive).
Consider `Cc1ccc(C)c(S(=O)(=O)N2CCN(C(=O)Nc3ccccc3)CC2)c1`, for which the “activity change, negative = inhibition” value was -16.1% (inactive).
On to `Cc1cccc(C(=O)OCC(=O)NC(C)C2CC3CCC2C3)c1O` (configuration not stated), for which the “activity change, negative = inhibition” value is -2.64% (inactive).
Turning to `Cc1ccc2nc(/C(C#N)=C\c3ccc(OC(=O)c4cccs4)cc3)[nH]c2c1`, the Potency was 4.61 µM (active).
Turning to `CCn1nnc2cc(C(=O)Nc3ccc(C(=O)OC(C)C)cc3)ccc21`, the “activity change, negative = inhibition” value is -0.376% (inactive).
In the case of `CCCc1nc2c(c(=O)c3ccccc3n2C)c(=O)n1C1CCCCCC1`, the Potency is 23.1 µM (active).
As to `O=C(N/N=C/c1ccoc1)c1ccc(Cl)cc1Cl`, the “activity change, negative = inhibition” value was 15.2% (inactive).
The same measure, in the same setting: in the case of `COc1ccccc1CNS(=O)(=O)c1cc(Br)cc2c1N(C(C)=O)C(C)C2` (configuration not stated) it was 1.68% [at 9.27 µM] (inactive); in that of `CN(C)S(=O)(=O)c1ccc(C(=O)NCC(C)(C)N2CCOCC2)cc1`, 25.8% (inactive).
Take `CC1(C)O[C@@H]2CC3C4C[C@H](F)C5=CC(=O)C=CC5(C)C4C(O)CC3(C)[C@]2(C(=O)CO)O1` (some centres not stated): the Potency was 0.0046 µM (active).
In the case of `Oc1ccc(-n2nnnc2SCc2c(F)cccc2Cl)cc1`, the “activity change, negative = inhibition” value was 2.72% (inactive).
Regarding `O=C(O)CC/C(=N\NC(=O)c1ccc(F)cc1)c1ccc(Br)cc1`, the “activity change, negative = inhibition” value was 7.74% (inactive).
For `COc1ccc(C(=O)NCC(=O)N/N=C/c2ccc([N+](=O)[O-])s2)cc1OC`, the Potency was 25.9 µM (active).
For `COc1ccc(S(=O)(=O)N2CCOCC2)cc1NC(=O)Cc1c(F)cccc1Cl`, the “activity change, negative = inhibition” value was -7.15% (inactive).
In the case of `Cc1ccc(S(=O)(=O)N2CCCC(C(=O)N3CCN(C)CC3)C2)cc1` (configuration not stated), the “activity change, negative = inhibition” value is -14.6% (inactive).
Still for that read-out and setting: the result for `O=C(CN1CCN(c2ccccn2)CC1)Nc1ccc(Br)cc1` reads -6.26% (inactive); that for `CCOc1ccc(N(CC(=O)Nc2ccccc2F)S(=O)(=O)c2c(C)[nH]c(=O)[nH]c2=O)cc1`, 4.6% (inactive).
For the compound `COc1cc(NS(=O)(=O)c2ccc(NC(C)=O)cc2)cc(OC)c1`, the Potency was 5.8 µM (active).
`COc1cc(/C=N/NC(=O)c2ccoc2C)ccc1OCCN1CCCCC1`: the “activity change, negative = inhibition” value is -11.7% (inactive).
As for `O=C1Nc2ccc(Br)cc2/C1=N/N=C/C1=C(N2CCOCC2)C(=C\c2ccccc2)/CC1`, the Potency is 20.6 µM (active).
Consider `NS(=O)(=O)c1ccc(CCNC(=O)CNC(=O)Cc2ccccc2)cc1`, for which the “activity change, negative = inhibition” value is 4.33% (inactive).
`COc1cc(C(=O)N2CCN(S(=O)(=O)c3ccc(C(C)C)cc3)CC2)ccc1OCC(=O)N1CCOCC1`: the “activity change, negative = inhibition” value is 2.4% (inactive).
On to `COc1ccc2c(c1)c(=Cc1ccc(N(C)C)cc1)c1cc(-c3ccccc3)[n+](C)n12`, for which the Potency is 16.4 µM (active).
Turning to `Cc1ccc(-c2nn(CCC(=O)Nc3ccc(OC(F)(F)F)cc3)c(=O)c3ccccc23)cc1`, the “activity change, negative = inhibition” value was 3.4% (inactive).
Consider `COC(=O)C(C)Sc1nc2c(c(=O)n(C)c(=O)n2C)n1Cc1cccc(C)c1` (configuration not stated), for which the “activity change, negative = inhibition” value was -11.1% (inactive).
Take `CCOC(=O)CCC(NC(=O)c1ccc(CNc2nc3cc(C(F)(F)F)ccc3nc2C(=O)OCC)cc1)C(=O)OCC` (configuration not stated): the “activity change, negative = inhibition” value was -15.4% (inactive).
`C[C@]12CCC(=O)C=C1C=CC1C2CC[C@@]2(C)C1CC[C@@]21CCC(=O)O1` (some centres not stated): the “activity change, negative = inhibition” value is -16.2% (inactive).
Take `COc1ccc(NC(=O)CNC(=O)Cc2ccccc2)cc1OC`: the “activity change, negative = inhibition” value is -12.4% (inactive).
For the compound `Clc1cccc(N=C2NN=C(c3ccc4c(c3)OCCO4)CS2)c1`, the Potency is 5.17 µM (active).
In the case of `Cc1cc(NC(=O)COC(=O)COc2ccc(Cl)cc2C)c([N+](=O)[O-])cc1C`, the “activity change, negative = inhibition” value is 14.2% (inactive).
Still for that read-out and setting: the result for `Cc1cccc(C(=O)N2c3nc(-c4ccco4)nn3C3(CCCCC3)[C@@H]3CCCC[C@@H]32)c1` reads -10.5% (inactive); that for `O=C(CN1C(=O)NC2(CCCCCC2)C1=O)Nc1ccc([N+](=O)[O-])cc1`, -1.58% (inactive).
As for `Cc1cccc(NS(=O)(=O)c2ccc([N+](=O)[O-])cc2)n1`, the “activity change, negative = inhibition” value was -10.5% (inactive).
As for `COc1ccccc1NC(=O)Nc1nc(CC(=O)Nc2ccccc2F)cs1`, the “activity change, negative = inhibition” value was -11.4% (inactive).
Regarding `CC(C)(CNC(=O)c1ccc(Cl)c(S(=O)(=O)N2CCc3ccccc3C2)c1)N1CCOCC1`, the Potency is 13 µM (active).
Take `O=C(Nc1ccn(CCCNCc2ccc3[nH]ccc3c2)c(=O)n1)OCc1ccccc1`: the “activity change, negative = inhibition” value is -1.64% (inactive).
For `CCN(CCCNC(=O)c1cc2c(=O)n(CC)c3ccccc3c2s1)Cc1ccccc1`, the “activity change, negative = inhibition” value is -3.82% (inactive).
As for `CCc1ccccc1OCC(=O)Nc1ccc(C)c(S(=O)(=O)N2CCCCCC2)c1`, the Potency is 25.9 µM (active).
In the case of `CC(C)(C)NC(=O)NC(=O)COC(=O)Cc1c(F)cccc1Cl`, the “activity change, negative = inhibition” value is -0.296% (inactive).
Turning to `CN(CC(=O)Nc1ccc(Cl)cc1)CC(=O)Nc1cccc2ccccc12`, the “activity change, negative = inhibition” value is -8.71% (inactive).
In the case of `Cc1ccc(C)c(N2CCN(C(=O)Cn3nc(C)c4sc5ccccc5c4c3=O)CC2)c1`, the “activity change, negative = inhibition” value is -25.7% (inactive).
With `C=Cc1ccc(Cn2c(C(=O)O)c(CNC3CCCC3)c3ccc(C)cc32)cc1`, the “activity change, negative = inhibition” value was -0.54% (inactive).
Same read-out and setting: in the case of `COc1ccc(C(=O)Nc2c(Cl)cc(Cl)cc2C(=O)N2CCC(C)CC2)cc1` it was 9.22% (inactive); in that of `O=C(NCC1(N2CCCCC2)CCCCC1)c1cccc(S(=O)(=O)Nc2ccccc2Cl)c1`, -12.6% (inactive); in that of `CCOc1ccc(NC(=O)c2ccc(NC(=O)COC(=O)c3ccc(NC(=O)CC#N)cc3)cc2)cc1`, 12.3% (inactive).
With `O=C(N[C@H]1C/C=C\C(c2ccc(F)cc2)N(Cc2ccccc2)C(=O)C1)OCC1c2ccccc2-c2ccccc21` (some centres not stated), the “activity change, negative = inhibition” value was 4.03% (inactive).
Regarding `Cc1ccccc1-n1c(=O)c2ccccc2n(Cc2ccc(F)cc2)c1=O`, the “activity change, negative = inhibition” value was 5.14% (inactive).

(Values after PubChem BioAssay AID504444 (National Center for Advancing Translational Sciences (NCATS), 2011).)
